Compound activity: PubChem, National Center for Advancing Translational Sciences (NCATS)
HP1b chromo inh: blocks HP1-beta chromodomain binding to methylated histone tails; P83916; AID 540317; 390,000 compounds, 0.56% hits; Potency, µM (highest dose often 114 µM), usual class: inhibitors; AlphaScreen HP1-beta / biotin-H3K9me3 peptide binding; note: nearly all actives have a fitted effect of over 70% in size
Target sequence (P83916 whole entry, looked up): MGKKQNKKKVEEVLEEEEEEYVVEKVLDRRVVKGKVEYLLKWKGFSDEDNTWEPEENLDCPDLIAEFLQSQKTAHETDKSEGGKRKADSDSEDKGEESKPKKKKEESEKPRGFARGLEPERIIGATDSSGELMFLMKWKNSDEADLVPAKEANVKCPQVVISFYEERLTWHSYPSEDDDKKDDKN
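Compound inhibition of the preformed complex between 50 nM HP1-beta and 50 nM biotinylated H3K9me3 peptide was read by AlphaScreen. Buffer was PBS pH 7.4 with 0.01% Tween-20. Incubations ran 30 min at room temperature, with 10 ug/mL donor/acceptor beads.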
BAZ2B block: inhibitors of human BAZ2B bromodomain; Q9UIF8; AlphaScreen BAZ2B-H3K14Ac peptide displacement; Potency, µM (titrated, usually from 114 µM), usual class: inhibitors; 360,000 compounds, 4.4% hits; AID 504333; note: nearly all actives have a fitted effect of over 60% in size
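Multi-concentration screen (max 110 uM) measuring displacement of acetylated histone H3 peptide from BAZ2B by AlphaScreen, using 50 nM protein, 50 nM peptide and 10 ug/mL streptavidin donor plus Ni-chelate acceptor beads.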
Sfp inh: inhibitors of Bacillus subtilis Sfp phosphopantetheinyl transferase; Q9F4F7; Biochemical Sfp PPTase activity, qHTS; Potency, µM, most hits filed as inhibitors; 310,000 compounds, 3.5% hits; AID 1490;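 note: the enzyme is Sfp with the accession as filed and its product quenches rhodamine fluorescence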
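After 15 min at room temperature with compound, 15 nM Sfp received 5 uM rhodamine-CoA plus 12.5 uM BHQ-2-ybbR (50 mM Hepes pH 7.6, 10 mM MgCl2). Rate came from the fluorescence difference over 30 min, ex 525/em 598 nm.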
JMJD2A Tudor inh: inhibitors of human JMJD2A Tudor domain; 390,000 compounds, 4.4% hits; O75164; Potency, µM (top dose mostly 114 µM), most hits filed as inhibitors; AlphaScreen JMJD2A-Tudor / H3K4me3 peptide binding; note: nearly all actives have a fitted effect of over 50% in size
G9a block: inhibitors of human histone lysine methyltransferase G9a | Q96KQ7 | Potency, µM (doses to about 102 µM), usual class: inhibitors | 350,000 compounds, 8.8% hits | G9a H3K9 monomethylation, AlphaScreen, 2 h; note: nearly all actives have a fitted effect of over 75% in size
Target sequence (Q96KQ7 913-1193 limits assumed): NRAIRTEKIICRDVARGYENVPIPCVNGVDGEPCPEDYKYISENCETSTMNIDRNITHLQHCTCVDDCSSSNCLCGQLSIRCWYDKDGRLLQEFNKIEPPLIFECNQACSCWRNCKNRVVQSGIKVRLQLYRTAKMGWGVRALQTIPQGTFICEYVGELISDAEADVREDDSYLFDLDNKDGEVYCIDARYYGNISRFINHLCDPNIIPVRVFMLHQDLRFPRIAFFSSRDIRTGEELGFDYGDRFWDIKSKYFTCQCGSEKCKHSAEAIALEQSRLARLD
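Signal arises when biotinylated H3K9 peptide, once monomethylated, bridges streptavidin donor and antibody-captured acceptor beads. Enzyme at 20 nM was preincubated 15 min with test compounds; peptide 500 nM and SAM 20 uM then reacted for 2 h.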
Of the large screens only hits and unclear results are named; the others gave an inactive call. In the library only some 12% were active in any assay of this set; here they are far more common. Calls come from the whole dose curve; as a rule, active = well fitted curve in the direction sought with a large enough effect; inconclusive = small, poorly fitted or top-dose-only effect, or another doubt; inactive = no such curve, though single readings can be large; an effect the other way counts as inactive or inconclusive.

COc1ccc(-c2nn(-c3ccccc3)cc2C2CC(c3cccs3)=NN2C(=O)CCCC(=O)O)cc1 (centres undefined)	BAZ2B block 79µM, G9a block inconclusive
NC(=S)NC1CC2C=CC1C2 (centres undefined)	none (no result: G9a block)
Cc1ccc(/C=N/NC(=O)c2cc3c(ccc4ccccc43)o2)o1	none
O=C(c1ccc2c(c1)N(Cc1ccc(F)cc1)C(=O)c1ccccc1S2(=O)=O)N1CCN(Cc2ccccc2)CC1	none (no result: Sfp inh)
CCc1nnc(NS(=O)(=O)c2ccc(N=Cc3c(C)[nH]n(-c4ccc(C)c(C)c4)c3=O)cc2)s1	BAZ2B block 50µM
COc1ccc(CNCc2ccc(C)cc2)c(OC)c1	HP1b chromo inh inconclusive, BAZ2B block 56µM, JMJD2A Tudor inh 3.2µM, G9a block 35µM
COc1ccc(/C=N/N=C2/CC(C)(C)Cc3n[nH]c(=O)cc32)cc1	Sfp inh inconclusive, G9a block 35µM
CCOCCCNC(=O)/C(C#N)=C/c1cc(Br)c(O)c(Br)c1	none
N#CC1C(=O)NC(=O)C(C#N)C12CCCC(C(F)(F)F)C2 (centres undefined)	none (no result: BAZ2B block, Sfp inh, G9a block)
COc1ccc(C)cc1NS(=O)(=O)c1ccc(Br)s1	none
CCN(CC)CCN(C(=O)c1cc2c(ccc3ccccc32)oc1=O)c1nc2cc3c(cc2s1)OCCO3	BAZ2B block inconclusive, Sfp inh 40µM (no result: G9a block)
CO/C([O-])=N/c1c[n+](-c2ccc(C)cc2)no1	G9a block 20µM
O=C(Cc1ccc(S(=O)(=O)N2CCOCC2)s1)N1CCN(S(=O)(=O)c2ccc(Cl)cc2)CC1	none (no result: Sfp inh)
O=C(CN1CCOCC1)N/N=C/c1c(O)ccc2ccccc12	BAZ2B block 45µM
O=C(CN1CCOCC1)N/N=C/c1ccco1	none
O=C(CSc1nnc(Cc2cc(=O)[nH]c(=O)[nH]2)n1-c1ccc(Cl)cc1)NC1CCCC1	G9a block 40µM
COc1ccc(/C(=N/Nc2ncnc3ccccc23)C(=O)O)cc1	Sfp inh 63µM, JMJD2A Tudor inh inconclusive, G9a block inconclusive
CCOc1ccccc1NC(=O)COC(=O)C1CC(=O)N(c2c(C)cccc2C)C1 (centres undefined)	G9a block 56.2µM
CCc1ccc(S(=O)(=O)c2nnn3c2nc(Nc2cc(OC)cc(OC)c2)c2cc(Cl)ccc23)cc1	none (no result: Sfp inh)
CCN(CC)c1ccc(NC(=O)CCN2C(=O)c3ccccc3S2(=O)=O)c(C)c1	G9a block 8.9µM (no result: Sfp inh)
Cc1ccc(/C=C2/NC(=O)N(Cc3ccccc3F)C2=O)o1	Sfp inh 14µM, JMJD2A Tudor inh inconclusive, G9a block 32µM
O=c1c(-c2ccccc2)coc2cc(O)cc(O)c12	none (no result: HP1b chromo inh, BAZ2B block, JMJD2A Tudor inh)
O=C(NCc1cccs1)c1nc2c(nnn2Cc2ccc(F)cc2)c(=O)[nH]1	none
O=C(CCN1C(=O)C2C3CCC(C3)C2C1=O)OCC(=O)c1ccccc1 (centres undefined)	none
COC(=O)C(Cc1cncn1COCc1ccccc1)NC(=O)OC(C)(C)C (centres undefined)	BAZ2B block 79µM, JMJD2A Tudor inh inconclusive, G9a block 28µM
COc1ccc(Cc2nnc(N/N=C/c3ccc(O)cc3O)[nH]c2=O)cc1OC	BAZ2B block 5µM, Sfp inh inconclusive, JMJD2A Tudor inh 14µM
CS(=O)(=O)Nc1nnc(C2CCCC2)s1	G9a block 50.1µM
CCOC(=O)c1c(NC(=O)c2c(C)noc2C)sc2c1CCCCC2	Sfp inh 56µM
CCCCCCC(=O)NCC(=O)OCC(=O)c1ccccc1	G9a block 25µM
CCOc1ccc2c(S(=O)(=O)O)cccc2c1[N+](=O)[O-]	none (no result: BAZ2B block, Sfp inh, G9a block)
Cc1ccccc1NC(=S)NC(=O)c1cncc(Br)c1	HP1b chromo inh inconclusive
O=C(NN1C(=O)/C(=C/C=C/c2ccccc2)SC1=S)c1ccncc1	G9a block 45µM
O=C(Nc1ccc(S(=O)(=O)Nc2nccs2)cc1)C1=NN(c2ccccc2)C(=O)CC1	G9a block 45µM
Cc1cccc(Nc2nnc(SCC(=O)N(C)C3CCS(=O)(=O)C3)s2)c1C (centres undefined)	none
COc1ccc(C(CNC(=O)C(=O)NC2CCCCC2)N2CCN(C)CC2)cc1 (centres undefined)	none (no result: Sfp inh)
CCOc1cc2c(cc1OCC)C(CC(=O)O)N(C(=O)Nc1ccc(Br)c(C)c1)CC2 (centres undefined)	G9a block inconclusive (no result: Sfp inh)
C[C@H]1Cc2c(-c3ccccc3)nc3c(c2CO1)CN(C(=O)NCCc1c[nH]c2ccccc12)CC3	none (no result: HP1b chromo inh, BAZ2B block, JMJD2A Tudor inh, G9a block)
COc1ccc(N=C2S/C(=C\c3cc(C)n(C)c3C)C(=O)N2CC(C)C)cc1	HP1b chromo inh inconclusive, BAZ2B block inconclusive, JMJD2A Tudor inh 40µM
Nn1c(COc2cccc(Br)c2)nnc1SCC(=O)NCC1CCCO1 (centres undefined)	none (no result: Sfp inh)
CCC(=O)Nc1ccc(N2CCOCC2)c(S(=O)(=O)Nc2ccc(Cl)cc2)c1	HP1b chromo inh inconclusive, JMJD2A Tudor inh 79µM, G9a block inconclusive (no result: Sfp inh)
CC(C)CCNCC(O)CON=C1c2ccccc2-c2ccccc21 (centres undefined)	Sfp inh 35.5µM
CN(C)c1ccc(S(=O)(=O)NCC(=O)OCC(=O)NC(=O)C2CCCCC2)cc1[N+](=O)[O-]	none (no result: Sfp inh)
COC(=O)C1=C(C)NC(=O)/C1=C\c1cc(C)n(-c2c(C)cccc2C)c1C	HP1b chromo inh inconclusive, BAZ2B block 32µM, JMJD2A Tudor inh 32µM, G9a block 10µM
Cc1cccc(NS(=O)(=O)c2ccc(Br)s2)n1	G9a block inconclusive
Cc1ccc(NC(=O)CCSCCC(=O)Nc2ccc(C)c(C)c2)cc1C	none
Cc1cc(/C=N/NC(N)=S)c(O)c(/C=N/NC(N)=S)c1	BAZ2B block 3.2µM, JMJD2A Tudor inh 13µM
COC(=O)c1c(C)oc2ccc(N(C(=O)c3ccncc3)S(=O)(=O)c3c(C)cc(C)cc3C)cc12	none (no result: Sfp inh)
CCCC(=O)Nc1ccc2c(c1)nc(CN1CCN(C(C)=O)CC1)n2C	G9a block 50.1µM
CCCCOC(=O)c1ccc(NS(=O)(=O)c2c(C)nc3scc(C)n3c2=O)cc1	none (no result: Sfp inh)
Cc1cc(C)c(OCCCNCc2ccccc2)c(Br)c1	HP1b chromo inh inconclusive, BAZ2B block 50µM, JMJD2A Tudor inh 25µM, G9a block 13µM
CC1=NN(Cc2ccccc2)C(=O)/C1=C\c1ccc(N(C)C)cc1	HP1b chromo inh inconclusive, BAZ2B block 10µM, JMJD2A Tudor inh inconclusive, G9a block 11.2µM
CCN(CC)c1ccc(NC(=O)c2cc(C)nc3c2c(C)nn3-c2ccc(C)cc2)c(C)c1	none (no result: Sfp inh)
COc1ccccc1NC(=O)CSC1=Nc2ccccc2C2=NC(CC(=O)NCc3ccco3)C(=O)N12 (centres undefined)	none (no result: Sfp inh)
CC(C)c1ccc(S(=O)(=O)N2CCC(N3CCN(Cc4ccccc4)C(=O)C3=O)CC2)cc1	none (no result: Sfp inh)
